For 101 compounds, activity, negative = inhibition and AC50 results are on record in PubChem BioAssay AID1851 (National Center for Advancing Translational Sciences (NCATS), 2009).

Out of some 16,000 compounds screened, about 2,600 (16%) were called active. Inconclusive results (about 20%) are left out. Calls follow the shape of the dose curve; as a rule, active = well fitted curve in the direction sought with a large enough effect; inconclusive = small, poorly fitted or top-dose-only effect, or effect the other way; inactive = no such curve, though single readings can be large or run the other way. Not all results are given here.
% is scaled to controls: 0 for no effect and ±100 for the full control effect.

The target of this assay is Cytochrome P450 2D6 (Homo sapiens) (UniProt P10635). Briefly: Cytochrome panel assay with activity outcomes. The following applies: recombinant CYP, pro-luciferin dealkylation, luminescence, p450-cyp2d6; series mostly up to 57.1 µM.
Chain of Cytochrome P450 2D6 (Homo sapiens) (P10635 whole entry, looked up): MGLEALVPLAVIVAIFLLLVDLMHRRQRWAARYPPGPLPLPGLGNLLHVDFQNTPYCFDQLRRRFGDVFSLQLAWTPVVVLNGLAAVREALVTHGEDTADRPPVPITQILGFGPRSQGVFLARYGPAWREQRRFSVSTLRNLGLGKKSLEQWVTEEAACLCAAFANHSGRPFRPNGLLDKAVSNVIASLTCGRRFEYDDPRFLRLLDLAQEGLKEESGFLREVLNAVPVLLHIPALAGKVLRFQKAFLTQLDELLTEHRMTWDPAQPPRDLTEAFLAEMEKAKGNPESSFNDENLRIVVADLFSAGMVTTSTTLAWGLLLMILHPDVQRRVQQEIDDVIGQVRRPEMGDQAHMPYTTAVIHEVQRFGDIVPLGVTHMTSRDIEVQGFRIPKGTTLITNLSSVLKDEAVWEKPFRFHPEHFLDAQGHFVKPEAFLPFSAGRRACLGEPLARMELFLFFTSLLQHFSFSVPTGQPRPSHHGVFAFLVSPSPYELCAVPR
As to `CS(=O)(=O)Nc1ccc([N+](=O)[O-])cc1Oc1ccccc1`, the activity, negative = inhibition is -0.21% [at 25.6 µM] (inactive). On to `Cc1c(N(C)C)c(=O)n(-c2ccccc2)n1C`, for which the activity, negative = inhibition was 1.13% [at 25.6 µM] (inactive). Regarding `Cc1nnc(NC(=O)c2cccc(NC(=O)C(C)C)c2)s1`, the AC50 result was “inactive”. Turning to `CN1CCN(c2nc(-c3ccoc3)nc3ccccc23)CC1`, the AC50 is 15.8 µM (active). Take `COCCn1c(=O)c(-c2cccc(F)c2)nc2cncnc21`: the AC50 entry was “inactive”. On the same count and under the same terms, in the case of `S=C1N[C@H](c2ccccc2)N[C@H](c2ccccc2)S1` it was 3.98 µM (active).

For `Cc1cc(Cc2cc(C)cc(C(C)(C)C)c2O)c(O)c(Cc2cc(C)cc(C(C)(C)C)c2O)c1`, the activity, negative = inhibition is -2.96% [at 11.4 µM] (inactive).

Take `Cc1cc([N+](=O)[O-])ccc1NCc1ccccc1`: the AC50 is 15.8 µM (active). Still for that read-out and setting: to `Clc1ccc(CSc2nnc(-c3cccnc3)o2)cc1` belongs 14.1 µM (active); to `CCCS(=O)(=O)N1CCCC(C(=O)NCCN2CCC(Cc3ccccc3)CC2)C1` (stereo unspecified), 0.501 µM (active). Turning to `C[C@@]12CCC(=O)C=C1CC[C@@H]1[C@@H]2[C@H](O)C[C@]2(C)[C@@H]1CC[C@]2(O)C(=O)COC(=O)CCC(=O)O`, the AC50 entry is “inactive”. Same read-out and setting: in the case of `O=C(Nc1nccs1)c1sc2cc(Cl)ccc2c1Cl` it was “inactive”; in that of `COc1ccccc1N1CCN(c2nc3c(C)cccn3c(=O)c2C=O)CC1`, “inactive”; in that of `FC(F)(F)c1ccccc1-n1ccnc1`, “inactive”. For the compound `Cc1ccc(OCC(=O)Nc2ccc(Cl)cc2)c(-n2nc3ccccc3n2)c1`, the AC50 result was “inactive”. The same measure, in the same setting: to `COC(=O)[C@@]1(Cc2ccc(OC)cc2)[C@H]2c3cc(C(=O)N4CCCC4)n(Cc4cc(F)cc5c4OCOC5)c3C[C@H]2CN1C(=O)c1ccccc1` belongs “inactive”; to `Cc1cccc(Nc2cc(Cl)nc(SCC(=O)O)n2)c1C`, 3.16 µM (active). Take `COc1ccc(O[C@H]2C=C[C@@H](c3ccccc3)O[C@H]2CO/N=C2/c3cc(OC)ccc3O[C@@H](c3cccc(OC)c3)[C@H]2O)cc1`: the activity, negative = inhibition is -21.5% [at 11.4 µM] (inactive). With `Cc1nn(-c2ccccc2)c(N2CCCCC2)c1/C=N/O`, the AC50 entry was “inactive”. Still for that read-out and setting: in the case of `Cc1ccc(-n2c(-c3ccc(Br)cc3)c[n+]3c2CCc2ccc4cccnc4c2-3)cc1` it was 1.41 µM (active); in that of `CN(C)C(=O)c1ccc(-c2cncnc2NCc2cccnc2)cc1`, “inactive”. Turning to `Cc1ccc(CNC(=O)COC(=O)c2cnccn2)cc1`, the AC50 result was “inactive”. On to `CCN(CC)c1ccc2c(Cl)cc(=O)oc2c1`, for which the AC50 was 12.6 µM (active).

Consider `Cc1ccc(C)c(CN2C(=O)C3CCCN3c3ccc(C#N)cc32)c1` (stereo unspecified), for which the AC50 result was “inactive”. Consider `O=c1nc2ccccc2c2n1CC(CN1CCN(c3cccc(Cl)c3)CC1)N2` (stereo unspecified), for which the AC50 entry is “inactive”. On the same count and under the same terms, in the case of `O=C(c1ccccc1)c1cc(F)c(N2CCOCC2)cc1Cl` it was “inactive”; in that of `COc1ccc2[nH]cc(CCNc3ccnc(-c4cccc(NS(C)(=O)=O)c4)n3)c2c1`, 20 µM (active). As for `O=[N+]([O-])c1cccnc1N1CCOCC1`, the AC50 result was “inactive”. As for `C=CCNC(=O)c1ccc2nc(-c3ccccc3)c(-c3ccccc3)nc2c1`, the AC50 entry is “inactive”. Still for that read-out and setting: to `COCC(=O)N1CCC2(CC1)CN(Cc1cc(C(F)(F)F)cc(C(F)(F)F)c1)C2` belongs “inactive”.

Regarding `CC(C)(C)c1nc(SCC(=O)Nc2ccc3c(c2)OCCO3)c2ccccc2n1`, the AC50 result is “inactive”.

Take `CNc1ccnc(-c2ccccc2C(F)(F)F)n1`: the AC50 result was “inactive”. Consider `CC1=N/C(=C\c2ccc([N+](=O)[O-])cc2)C(=O)N1c1ccc(Br)c(C)c1`, for which the AC50 entry is “inactive”. With `COc1ccc(OC)c(NC(=O)Cn2cccc2)c1`, the AC50 entry was “inactive”. The same measure, in the same setting: in the case of `CCOc1ccc(C(CC(=O)O)NC(=O)COc2ccccc2)cc1` (stereo unspecified) it was “inactive”; in that of `Cc1ccc(CCN2CC(C(=O)NC3CCCC3)CC2=O)cc1` (stereo unspecified), “inactive”; in that of `CN(C)Cc1ccccc1-c1nc(NCc2cccs2)c2ccccc2n1`, 20 µM (active).

Take `COC(=O)C1=C(C)NC(C)=C(C(=O)OC(C)C)[C@H]1c1cccc2nonc12`: the AC50 result was “inactive”. With `NS(=O)(=O)c1cc2c(cc1Cl)N[C@@H](CC1CCCC1)NS2(=O)=O`, the AC50 entry is “inactive”. As to `Cc1nc2ccc(NC(=O)Nc3ccnc4cccnc34)cc2o1`, the AC50 was 10 µM (active). Same read-out and setting: to `O=c1[nH]c2cc(Cl)ccc2c(O)c1-c1ccc(Oc2ccccc2)cc1` belongs “inactive”; to `O=C(c1ccc(Cl)cc1)N1CCCC(c2ccccc2)=N1`, “inactive”. Still for that read-out and setting: to `CCN(CC)CCOC(=O)C(c1ccccc1)c1ccccc1` belongs 5.01 µM (active); to `COCCN1C(=O)C(=O)/C(=C(/O)c2cccc(OC)c2)C1c1ccco1` (stereo unspecified), “inactive”.

As for `CC(C)(C)c1ccc(OCC(=O)NNC(=O)Cc2cccs2)cc1`, the AC50 entry was “inactive”. In the case of `COc1ncc2nc(-c3ccc(F)cc3)c(=O)n(Cc3ccc(F)cc3)c2n1`, the AC50 entry is “inactive”.

For `C=CCn1c(SCC(=O)NC2CCCCC2)nnc1C1CCCCC1`, the AC50 result was “inactive”. Still for that read-out and setting: to `O=C1C(CCS(=O)c2ccccc2)C(=O)N(c2ccccc2)N1c1ccccc1` (stereo unspecified) belongs “inactive”; to `CCn1c(CCNC(=O)c2ccc(Cl)cc2Cl)n[nH]c1=S`, “inactive”. Take `COc1ccccc1CN1CCC2(CC1)CCN(S(C)(=O)=O)CC2`: the AC50 is 0.02 µM (active). On to `CCOC(=O)CC(NC(=O)c1ccc(C)cc1)c1ccc(C)cc1` (stereo unspecified), for which the AC50 entry is “inactive”.

Turning to `COc1ccc(OC)c(S(=O)(=O)N2CCC(C(=O)Nc3ccc(C)c(C)c3)CC2)c1`, the AC50 entry is “inactive”. As to `CSc1nc2n(n1)C(c1cccc(F)c1)C(C(=O)Nc1ccc(C)cc1C)=C(C)N2` (stereo unspecified), the AC50 entry is “inactive”. As for `Cc1cc(-c2cc(C)c(O)c(C(C)(C)C)c2)cc(C(C)(C)C)c1O`, the activity, negative = inhibition is -4.06% [at 11.4 µM] (inactive). Still for that read-out and setting: to `Clc1ccccc1C(Nc1ncccn1)Nc1ncccn1` belongs 1.87% [at 11.4 µM] (inactive).

On to `Cc1nn(CC(O)COc2ccc3c(c2)CCC3)c(C)c1Br` (stereo unspecified), for which the AC50 entry is “inactive”. Regarding `O=C(/C=C\c1ccc2c(c1)OCO2)c1ccc(F)cc1`, the AC50 is 2 µM (active).

For the compound `Cc1ccc(S(=O)(=O)n2ccc(-c3cccc(OCc4c(F)cccc4Cl)c3)n2)cc1`, the AC50 result was “inactive”. On the same count and under the same terms, to `CS(=O)(=O)N1CCC2(CC1)CN(c1ncccn1)C2` belongs “inactive”.

Turning to `Fc1ccc(-c2[nH]ncc2-c2nnnn2-c2ccccc2)c(F)c1`, the AC50 entry was “inactive”. In the case of `O=C(Cn1cccc1)NC1CCCCCC1`, the AC50 entry is “inactive”. For the compound `CC1(C)S[C@@H]2[C@H](NC(=O)[C@@H](N)c3ccccc3)C(=O)N2[C@H]1C(=O)O[C@H]1OC(=O)c2ccccc21`, the activity, negative = inhibition was 0.075% [at 25.6 µM] (inactive).

`COc1ccc(NC(=O)CSc2nncn2C)c([N+](=O)[O-])c1`: the AC50 entry is “inactive”. In the case of `Cc1nn(C)cc1C(C(=O)NC1CCCCC1)N(C(=O)Cc1cccs1)c1ccc(C(C)C)cc1` (stereo unspecified), the AC50 entry is “inactive”. Regarding `O=C(N/N=C/c1ccncc1)c1cc2c(ccc3ccccc32)o1`, the AC50 result was “inactive”. On to `Cc1ccc(S(=O)(=O)O[C@H]2C[C@@H](C(C)(C)C)CC[C@@H]2c2ccccc2)cc1`, for which the activity, negative = inhibition was -9.43% [at 11.4 µM] (inactive).

For the compound `CC(C)(C)N1C(=O)[C@H]2[C@@H]3[C@H](O)[C@H](O)CC(=O)[C@H]3CC[C@H]2C1=O`, the activity, negative = inhibition was 7.18% [at 11.4 µM] (inactive). As to `O=C1CC(=O)C(n2cncn2)C(c2cccc(Cl)c2)C1` (stereo unspecified), the AC50 entry is “inactive”. For the compound `COc1ccc2[nH]cc(CCNc3cc(-c4ccoc4)ncn3)c2c1`, the AC50 was 12.6 µM (active). Same read-out and setting: in the case of `Clc1cccc(Cl)c1NC1=NCCN1` it was 10 µM (active); in that of `C[C@H]1CC(C)(C)C[C@@](OCCN2CCCCC2)(c2ccccc2)C1`, 0.631 µM (active); in that of `O=C(c1csnn1)N1CCC[C@@]2(CCN(Cc3nccs3)C2)C1`, 5.01 µM (active).

Regarding `O=C(CSc1nc2ccc([N+](=O)[O-])cc2s1)c1ccc2ccccc2c1`, the activity, negative = inhibition was -13.4% [at 11.4 µM] (inactive). Still for that read-out and setting: to `CO[C@@H]1COC(=O)[C@H](C)NC(=O)C/C=C\[C@@H](C)[C@@H](NS(=O)(=O)c2ccc(C)cc2)COC(=O)C/C=C\[C@@H]1C` belongs 5.57% [at 11.4 µM] (inactive). Take `C[C@@H](COc1ccccc1)N(CCCl)Cc1ccccc1`: the AC50 is 0.158 µM (active).

For the compound `CCS(=O)(=O)Nc1ccc(C2=NN(C(=O)c3ccco3)C(c3ccc(C)cc3)C2)cc1` (stereo unspecified), the AC50 entry is “inactive”. Take `COc1ccccc1-c1nnc(SCc2nc3ccccc3s2)n1C`: the AC50 entry was “inactive”. The same measure, in the same setting: in the case of `O=C(Nc1cccc(F)c1)N1CCC2(CC1)CCN(C(=O)c1csnn1)CC2` it was “inactive”; in that of `CC(N)=NCCCC[C@H](N)C(=O)O`, “inactive”; in that of `Cc1ccc(-c2ccc(=O)n(CC(=O)NCCN(C)C)n2)cc1`, “inactive”. As to `Cc1cccc(NS(=O)(=O)c2c(C)n[nH]c2C)c1`, the AC50 result was “inactive”. On the same count and under the same terms, in the case of `O=C(Cn1nnc(-c2ccccc2)n1)OCc1ccccc1` it was “inactive”. In the case of `CN(CCc1ccccn1)Cc1ccc(Cl)cc1Cl`, the AC50 was 0.355 µM (active). Same read-out and setting: in the case of `COc1ccccc1CNc1ncncc1-c1ccccc1C` it was 10 µM (active). For `COc1cccc(/C=N/n2nnc3c(cnn3-c3ccccc3)c2=O)c1`, the AC50 entry was “inactive”. On the same count and under the same terms, to `Nc1ccc(N2CCN(C(=O)c3ccco3)CC2)cc1` belongs “inactive”. On the same count and under the same terms, to `C[C@H](O)[C@H](O)[C@@H]1CNc2nc(N)[nH]c(=O)c2N1` belongs “inactive”. On the same count and under the same terms, to `Nc1ccn([C@@H]2CC[C@H](CO)O2)c(=O)n1` belongs “inactive”. Take `O=C1c2ccccc2C(=O)N1CC1CCCO1` (stereo unspecified): the AC50 entry was “inactive”. On to `Cc1nnc(-c2cnn(-c3ccccc3)c2N)n1Cc1ccccc1`, for which the AC50 entry was “inactive”. As to `CC(=O)Nc1ccc(NC(=O)CSc2ncnn2-c2ccccc2)cc1`, the AC50 result is “inactive”. `CCn1c(SCC(=O)OC)nnc1C1CCCCC1`: the AC50 result is “inactive”. On the same count and under the same terms, to `Cc1ccc(OC(=O)c2ccc(N3CCOCC3)c([N+](=O)[O-])c2)cc1` belongs “inactive”; to `Cc1cc(C)cc(NC(=O)C/C(N)=N/O)c1`, “inactive”; to `COc1cccc(-c2nnc3sc(-c4ccc(C)cc4)nn23)c1`, “inactive”.

With `COc1ccccc1CNC(=O)C/C(C)=N/NC(=O)Cc1ccccc1`, the AC50 result was “inactive”. Regarding `CCOC(=O)CN(c1ccccn1)S(=O)(=O)c1ccccc1`, the AC50 entry is “inactive”. Consider `O=C(NCCN1CCCCC1)c1ccc(I)cc1`, for which the AC50 is 10 µM (active). Turning to `Cc1ccc(-c2noc(-c3cc4ccccc4oc3=O)n2)cc1`, the AC50 result was “inactive”. `C=CCCCCCCCCC(=O)Nc1c[nH]c(=O)[nH]c1=O`: the AC50 entry was “inactive”. The same measure, in the same setting: in the case of `CC(=O)Nc1ccc(S(=O)(=O)N2CCC(N(C)CCC(C)C)CC2)cc1` it was 8.91 µM (active).
